Results on twelve compounds are retold here after PubChem BioAssay (Tox21).

Test [1] is described as follows: qHTS assay to identify small molecule agonists of the constitutive androstane receptor (CAR) signaling pathway - cell viability counter screen (AID 1224836). Note: nearly all actives have a fitted effect of over 45% in size. Note: potency is the fitted concentration of half-maximal effect. Put shortly:
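Fluorescence from CellTiter-Fluor indicates live cells after 23 h exposure. The human hepatoma line expresses hCAR and a CYP2B6-2.2kb reporter. Incubation medium contains 0.75 uM PK11195 (final).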
In general terms: In qHTS, concentration-response curves come from the screen itself.

Test [2] in a line: qHTS assay to identify small molecule antagonists of the constitutive androstane receptor (CAR) signaling pathway - cell viability counter screen (AID 1224837). Note: nearly all actives have a fitted effect of over 45% in size. Note: potency is the fitted concentration of half-maximal effect. The procedure, abridged:
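To flag cytotoxic false antagonists, HepG2 hCAR/CYP2B6-2.2kb cells were treated 23 hr with 15-concentration compound series and 50 nM CITCO at 37 C/5% CO2; CellTiter-Fluor fluorescence was the measured end point.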

Test [3] can be described thus: qHTS assay to identify small molecule antagonists of the estrogen related receptor signaling pathway with the pleiotropic PPARgamma coactivator (PGC) from Tox21 10K library - cell viability counter screen (AID 1224840; active = well fitted cell-killing curve with a large enough effect in the repeat runs, not every such curve was filed as active; note: nearly all actives have a fitted effect of over 40% in size; note: potency is the fitted concentration of half-maximal effect). Put shortly: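 Seeded PGC/ERR cells (2,000/well, 6 h, 37 C/5% CO2) get compound by pin tool; 17.5 h incubation at 37 C; CellTiter-Fluor added, 30 min, fluorescence measured.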

The nature of test [4]: qHTS assay to identify small molecule agonists of the estrogen related receptor signaling pathway with the pleiotropic PPARgamma coactivator (PGC) from Tox21 10K library (AID 1224842). Note: nearly all actives have a fitted effect of over 15% in size. Put shortly: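 PGC/ERR reporter cells (NTP line) were seeded 2,000 per well, rested 6 h at 37 C/5% CO2, then pin-dosed with compounds in DMSO for 18 h at 37 C; luciferase read by One-Glo luminescence after 30 min at room temperature.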

The nature of test [5]: qHTS assay to identify small molecule agonists of the hypoxia (HIF-1) signaling pathway - cell viability counter screen (AID 1224844; calls by dose curve; note: nearly all actives have a fitted effect of over 50% in size; note: potency is the fitted concentration of half-maximal effect). The procedure, abridged: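 HRE-bla ME-180; 0.5% dFBS; cpd 17 h, 37C, 5% CO2; CellTiter-Glo lum., 30 min RT, post-FRET read, same wells.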
Test [6] is described as follows: qHTS assay to identify small molecule agonists of H2AX (AID 1224845; active = well fitted activation curve with a large enough effect in the signal ratio in the repeat runs, not every such curve was filed as active; the % refers to the signal ratio). Put shortly:
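Wild-type CHO-K1 cells plated overnight, then exposed 3 hr at 37C to compounds at 15 concentrations (0.76% DMSO). Lysed, then HTRF anti-pH2AX(S139)-cryptate/anti-H2AX-d2 detection after 24 hr at room temperature; emissions 665 and 620 nm.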

Test [7] can be described thus: qHTS assay to identify small molecule agonists of H2AX - cell viability counter screen (AID 1224847; calls by dose curve; note: nearly all actives have a fitted effect of over 30% in size; note: potency is the fitted concentration of half-maximal effect). The procedure, abridged: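 Viability of CHO-K1 (wild type) cells after 3 hr compound exposure was measured by CellTiter-Glo luminescence.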
A short description of test [8]: qHTS assay to identify small molecule antagonists of the estrogen related receptor (ERR) signaling pathway from Tox21 library (AID 1224848). Note: nearly all actives have a fitted effect of over 50% in size. Note: potency is the fitted concentration of half-maximal effect. Put shortly: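 First, 2,000 ERR cells per well were plated and held 6 h at 37 C/5% CO2. Next, compounds in DMSO were pinned in and left 18 h at 37 C. Finally, ONE-Glo was added and luminescence read after 30 min at room temperature.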

Test [9] is described as follows: qHTS assay to identify small molecule agonists of the estrogen related receptor (ERR) signaling pathway from Tox21 library (AID 1224849; calls by dose curve; note: nearly all actives have a fitted effect of over 15% in size). The note with it: ERR reporter cell line, ONE-Glo luciferase, 18 h; at 92.4 µM (top of the series) unless noted. The procedure, abridged: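 Tox21 compounds tested for ERR agonism in an NTP reporter cell line: 18 h treatment at 37 C, then ONE-Glo luminescence.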

Test [10] in a line: qHTS RealTime-Glo MT Cell Viability Assay in HepG2 cells - 24 hour (AID 1224867). Note: nearly all actives have a fitted effect of over 50% in size. Note: potency is the fitted concentration of half-maximal effect. The procedure, abridged:
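Cell number in HepG2 cultures estimated from NanoLuc luminescence generated by metabolic reduction of a prosubstrate by living cells. The homogeneous, nonlytic format allowed repeated reads at 0, 8, 16, 24, 32 and 40 h of compound exposure.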

Test [11] can be described thus: A CellTox Green Cytotoxicity Assay to monitor cytotoxicity in HEK293 cells - 0 hour (AID 1224869). Note: nearly all actives have a fitted effect of over 50% in size. Put shortly:
(§1)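 Tox21 screen in HEK293: membrane-impermeant cyanine dye fluoresces on binding dead-cell DNA; compound pinned 5 h post-seeding, plates held at 37 C, signal read repeatedly through 40 h.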

A short description of test [12]: qHTS RealTime-Glo MT Cell Viability Assay in HepG2 cells - 40 hour (AID 1224870). Note: nearly all actives have a fitted effect of over 50% in size. Note: potency is the fitted concentration of half-maximal effect. Put shortly:
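HepG2 cells mixed with RealTime-Glo MT reagents (NanoLuc plus cell-permeant prosubstrate) were seeded at 600 cells/well, incubated 5 h at 37 C/5% CO2, then pinned with compounds in DMSO; nonlytic luminescence tracked viability during 40 h treatment.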

Test [13] can be described thus: A CellTox Green Cytotoxicity Assay to monitor cytotoxicity in HEK293 cells - 40 hour (AID 1224871). Note: nearly all actives have a fitted effect of over 45% in size. Note: potency is the fitted concentration of half-maximal effect. The procedure, abridged: as §1
Test [14] is described as follows: qHTS RealTime-Glo MT Cell Viability Assay in HEK293 cells - 16 hour (AID 1224872). Note: nearly all actives have a fitted effect of over 50% in size. Note: potency is the fitted concentration of half-maximal effect. Put shortly:
(§2)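 Homogeneous bioluminescent viability format in HEK293 cells (600 cells/well). Following 5 h at 37 C/5% CO2, 23 nL compound was pintooled; the signal was measured repeatedly during 40 h incubation.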

The nature of test [15]: qHTS assay to identify small molecule antagonists of the estrogen related receptor signaling pathway with the pleiotropic PPARgamma coactivator (PGC) from Tox21 10K library (AID 1224841; call rule not given here; note: potency is the fitted concentration of half-maximal effect). Put shortly: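 Test chemicals dissolved in DMSO were applied to pre-incubated (6 h) PGC/ERR cells at 2,000 cells/well for an 18 h, 37 C treatment; reporter luminescence was then read using One-Glo.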

For test [16], the target named is Thyrotropin receptor (Homo sapiens) (UniProt P16473). Kind of test: qHTS assay to identify small molecule agonists of the thyroid stimulating hormone receptor (TSHR) signaling pathway (AID 1224843; calls by dose curve; note: nearly all actives have a fitted effect of over 45% in size). The procedure, abridged:
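Compounds are titrated over 15 concentrations, in triplicate, onto TSHR-HEK293 cells seeded at 800/well. Plates sit 30 min at room temperature before cAMP-d2 and anti-cAMP cryptate are added; signal is read after a further hour.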

The nature of test [17]: qHTS assay to identify small molecule agonists of the hypoxia (HIF-1) signaling pathway (AID 1224846; active = well fitted activation curve with a large enough effect in the signal ratio in the repeat runs, not every such curve was filed as active; the % refers to the signal ratio). Put shortly: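 Reporter induction in HRE-bla ME-180 cells is taken as agonism: cells sit 5 hrs after plating, receive compounds or DMSO only, incubate 17 hrs at 37C under 5% CO2, and are loaded with CCF4-AM for beta-lactamase FRET measurement.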
Test [18] can be described thus: qHTS RealTime-Glo MT Cell Viability Assay in HEK293 cells - 32 hour (AID 1224868). Note: nearly all actives have a fitted effect of over 50% in size. Note: potency is the fitted concentration of half-maximal effect. Put shortly:
as §2

A number with no mark means an inactive call. Inconclusive results are not listed. The source made the active and inactive calls. Unless noted, calls come from the whole dose curve; as a rule, active = well fitted curve in the direction sought with a large enough effect in the repeat runs; inconclusive = weak or mixed curves; inactive = no such curve, though single readings can be large; an effect the other way counts as inactive or inconclusive.
% is set by controls: 0 for no effect and ±100 for the full control effect.

Thyrotropin receptor (Homo sapiens), sequence (P16473 whole entry, looked up): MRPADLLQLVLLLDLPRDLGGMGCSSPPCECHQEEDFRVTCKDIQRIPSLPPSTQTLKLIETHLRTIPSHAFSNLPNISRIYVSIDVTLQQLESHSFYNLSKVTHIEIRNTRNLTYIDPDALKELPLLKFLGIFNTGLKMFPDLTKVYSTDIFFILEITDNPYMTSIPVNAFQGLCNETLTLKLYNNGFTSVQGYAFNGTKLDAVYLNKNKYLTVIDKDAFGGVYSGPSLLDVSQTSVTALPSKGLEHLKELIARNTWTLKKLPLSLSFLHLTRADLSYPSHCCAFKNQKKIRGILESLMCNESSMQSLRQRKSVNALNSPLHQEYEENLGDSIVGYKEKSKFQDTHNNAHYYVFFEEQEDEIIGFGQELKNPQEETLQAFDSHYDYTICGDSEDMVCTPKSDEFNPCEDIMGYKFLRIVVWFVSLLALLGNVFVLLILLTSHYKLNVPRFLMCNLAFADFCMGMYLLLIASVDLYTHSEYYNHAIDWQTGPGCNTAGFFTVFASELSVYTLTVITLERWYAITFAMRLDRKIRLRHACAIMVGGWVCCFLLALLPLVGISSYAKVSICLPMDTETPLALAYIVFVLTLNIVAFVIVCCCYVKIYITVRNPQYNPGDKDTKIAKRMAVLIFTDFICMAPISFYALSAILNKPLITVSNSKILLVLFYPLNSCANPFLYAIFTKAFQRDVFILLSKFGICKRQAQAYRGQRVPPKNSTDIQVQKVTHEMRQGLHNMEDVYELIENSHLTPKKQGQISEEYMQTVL

With `O=C(NO)C1(NS(=O)(=O)c2ccc(Oc3ccc(F)cc3)cc2)CCOCC1`, the Potency entry in test [1], in test [2], in test [3], in test [4], in test [5] and in [6] was “inactive” in each case. Moreover, the Potency result in test [7], in [10], in test [11], in test [12], in test [13] and in test [14] was “inactive” throughout. Besides, the Potency in [8] is 27.3 µM (active). Moreover, the activity change, positive = activation in test [9] was -35.1%.
As for `C/C=C(\C)C(=O)OCc1ccccc1`, the Potency result in test [1], in [2], in [3], in test [15], in test [4] and in test [16] was “inactive” throughout. Moreover, the Potency result in [5], in test [6], in [17], in test [7], in [8] and in test [10] was “inactive” throughout. In addition, the Potency entry in [11] and in test [14] was “inactive” throughout. Also, the activity change, positive = activation in test [9] was 5.16%.
In the case of `CN(C)CCCOC1(Cc2ccccc2)CCCCCC1`, the Potency result in test [1], in test [2], in [3], in test [16], in test [6] and in [17] was “inactive” each time. The Potency result in [7], in test [10], in test [18], in [11], in [13] and in [14] was “inactive” throughout.
Regarding `C[C@@H]1C[C@H]2[C@@H]3CCC4=CC(=O)C=C[C@]4(C)[C@@]3(Cl)[C@@H](O)C[C@]2(C)[C@@]1(OC(=O)c1ccco1)C(=O)CCl`, the Potency result in test [1], in test [2], in [4], in [16], in test [6] and in test [7] was “inactive” in each case. Besides, the Potency entry in [11], in test [13] and in [14] was “inactive” throughout. For the same compound, the Potency in test [15] is 23.7 µM (active); in test [8] it was 13.3 µM (active). Besides, the activity change, positive = activation in test [9] is -51.1% [at 42.5 µM].
With `C[C@]12CCC(=O)C=C1CC[C@@H]1[C@@H]2[C@@H](O)C[C@@]2(C)[C@H]1CC[C@]2(O)C(=O)COC(=O)CCC(=O)O`, the Potency entry in test [1], in test [2], in test [3], in test [16], in test [5] and in test [6] was “inactive” throughout. In addition, the Potency entry in test [7], in test [10], in test [18], in test [11], in [12] and in [13] was “inactive” throughout. In addition, the Potency entry in [14] was “inactive”.
Consider `O=c1c(-c2ccccc2)c1-c1ccccc1`, for which the Potency result in test [1], in test [2], in [4] and in test [11] was “inactive” throughout. The Potency is 9.44 µM (active) in [15]; 13.4 µM (active) in test [5]; 8.41 µM (active) in test [8]; 16.9 µM (active) in [10]; 13.4 µM (active) in [18]; 15.1 µM (active) in [12]. The Potency in test [13] is 5.35 µM (active); in test [14], 15.1 µM (active). For the same compound, the activity change, positive = activation in test [9] is -61.4% [at 42.5 µM].
As to `[O-][n+]1ccccc1SSc1cccc[n+]1[O-]`, the Potency in test [1] was 0.92 µM (active); in test [2], 0.206 µM (active); in [15] it was 1.64 µM (active); in [5], 0.117 µM (active); in test [8], 0.259 µM (active); in [10] it was 0.208 µM (active). Also, the Potency in [18], in [13] and in [14] was 1.31 µM (active) each time. The values for the activation in test [4] and in [16] were -33.7% [at 19 µM] and 15.2% [at 19 µM], respectively. In addition, in test [9], the activity change, positive = activation was -64% [at 19 µM].
On to `CC(C)C(C)(C)C(C)(C)C(C)(C)S`, for which the Potency entry in test [1], in test [2], in [3], in test [16], in [6] and in [17] was “inactive” each time. The Potency entry in test [7], in test [10] and in test [13] was “inactive” each time.
Regarding `CNC(=O)c1ccccc1`, the Potency entry in test [1], in [2], in test [3], in test [16], in test [6] and in test [17] was “inactive” each time. For the same compound, the Potency entry in [7], in test [10], in test [18], in [11], in test [12] and in test [13] was “inactive” throughout. In addition, in test [14], the Potency entry is “inactive”.
Take `c1cc(C(c2ccc(OCC3CO3)cc2)c2ccc(OCC3CO3)cc2)ccc1OCC1CO1` (stereo not drawn): the Potency result in test [1], in [2], in test [16], in test [5], in test [6] and in [7] was “inactive” in each case. In addition, the Potency result in [11] and in [14] was “inactive” in each case. For the same compound, in test [12], the Potency is 54.9 µM (active).
For `CC(=O)SC[C@@H](Cc1ccccc1)C(=O)NCC(=O)OCc1ccccc1`, the Potency entry in test [1], in test [2], in test [3], in test [5], in [6] and in test [7] was “inactive” each time. Further, the Potency result in test [10], in test [11], in test [12], in test [13] and in [14] was “inactive” throughout.
For `CCCCCCCCNC(C)C(O)c1ccc(SC(C)C)cc1` (stereo not drawn), the Potency in test [1] is 29.8 µM (active); in test [2], 29.8 µM (active); in [3], 29.8 µM (active); in test [5] it was 19 µM (active); in test [7] it was 43.8 µM (active); in test [8], 23.7 µM (active). In addition, the Potency in [10] is 13.4 µM (active); in test [18], 9.52 µM (active); in test [12] it was 13.4 µM (active); in test [13] it was 16.9 µM (active); in test [14], 10.7 µM (active). The Potency entry in test [4], in [6] and in test [11] was “inactive” throughout. Further, the activity change, positive = activation in test [9] is -63% [at 42.5 µM].
